ELG1 repair inh – ELG1-dependent DNA repair inhibition; HEK293T ELG1-luciferase reporter, luminescence, 16 h; DNA damage induced by 5-fluorouridine; 2.3% of 330,000 active; Potency, µM (highest dose often 46.1 µM), actives largely listed as inhibitors; note: nearly all actives have a fitted effect of over 55% in size
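Quantitative HTS, concentration-response format. 2,000 cells/well co-treated with 5-fluorouridine and compound, 16 hr in 5% CO2 at 37 °C; ONE-Glo luminescence read after 30 min.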
DT40 TDP1 no CPT – qHTS for Inhibitors of human tyrosyl-DNA phosphodiesterase 1 (TDP1): qHTS in cells in absence of CPT; DT40 Tdp1-/- hTDP1 cells, no CPT, ATP luminescence, 48 h; Potency, µM (doses to about 46.2 µM), hits mostly inhibitors; 15% of 420,000 active; note: nearly all actives have a fitted effect of over 55% in size
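Stably hTDP1-transfected Tdp1-null chicken DT40 cells were treated with library compounds minus camptothecin and grown for at least 48 hr at 37 °C, after which cellular ATP was quantified by luminescence.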
RORgamma inh – inhibitors of mouse ROR gamma transcriptional activity. Potency, µM (titrated, usually from 53.6 µM), hits mostly inhibitors. 5.4% of 310,000 active. Drosophila S2 Gal4-RORgamma UAS-luciferase reporter, 20 h. P51450. AID 2551; note: nearly all actives have a fitted effect of over 60% in size
Target sequence (P51450 whole entry, looked up, the tested form may be a part): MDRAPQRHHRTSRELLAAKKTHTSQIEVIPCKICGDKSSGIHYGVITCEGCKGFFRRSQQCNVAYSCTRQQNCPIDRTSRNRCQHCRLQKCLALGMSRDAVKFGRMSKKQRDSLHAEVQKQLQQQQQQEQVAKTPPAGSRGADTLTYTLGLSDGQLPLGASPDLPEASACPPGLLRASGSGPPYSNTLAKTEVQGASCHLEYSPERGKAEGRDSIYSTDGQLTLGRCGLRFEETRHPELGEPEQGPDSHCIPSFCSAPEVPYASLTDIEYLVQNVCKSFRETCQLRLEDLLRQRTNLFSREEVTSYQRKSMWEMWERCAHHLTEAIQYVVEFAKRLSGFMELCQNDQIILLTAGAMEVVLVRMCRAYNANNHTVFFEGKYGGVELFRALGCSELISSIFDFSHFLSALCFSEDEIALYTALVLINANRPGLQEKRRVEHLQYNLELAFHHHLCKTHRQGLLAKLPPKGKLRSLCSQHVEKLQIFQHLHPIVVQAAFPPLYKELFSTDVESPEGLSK
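Drosophila Schneider cells stably carrying a metallothionein-driven Gal4 DBD–ROR gamma fusion and a UAS-Photinus luciferase reporter were exposed to compound for 1 hr, then induced with copper sulfate (700 uM final) for 20 hr at ambient temperature before luminescence reading.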
Gal4-VP16 FLuc – counter-screen for ROR gamma inhibitors: Gal4-VP16 reporter; Drosophila S2 Gal4-VP16 UAS-luciferase, luminescence, 20 h; Potency, µM (doses to about 53.6 µM), most hits filed as inhibitors; 3.5% of 310,000 active; AID 2546;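 note: Gal4-VP16 expression switched on by copper sulfate through the metallothionein promoter; nearly all actives have a fitted effect of over 50% in size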
IL-1B inflam inh – inflammasome signaling inhibition, IL-1 beta readout; 4.7% of 360,000 active; THP-1 LPS/ATP IL-1B secretion, AlphaLISA, 16 h; active compounds read low; activity change, % at 57.5 µM; in the data active = activity change below about -50%; inconclusive = mostly about -30% to -49%
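Secreted IL-1B measured by AlphaLISA bead assay after 16 h compound exposure of THP-1 cells; compounds (final up to 57.5 uM) added 1 h before LPS (250 ng/mL) and ATP (1.25 mM) stimulation; lower signal means less secretion.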
TDP1 cell CPT – growth inhibition of DT40 Tdp1-/-;hTDP1 cells with camptothecin (screen for TDP1 inhibitors); Potency, µM (top dose mostly 46.2 µM), hits mostly inhibitors; 12% of 420,000 active; chicken DT40 Tdp1-/-;hTDP1 cells + 20 nM CPT, ATP luminescence, 48 h; AID 686979; note: nearly all actives have a fitted effect of over 55% in size
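Chicken DT40 Tdp1-/- cells complemented with human TDP1, 400 cells/well, exposed to compounds plus 20 nM camptothecin for at least 48 h at 37 C; viability read as ATP content by CellTiter-Glo luminescence.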
Numbers stand for hits; – = inactive; ? = inconclusive; · = no result shown; [ ] = another dose, or the depositor's remark. Only some compounds are listed: those with a hit (about 21% of all), similar ones and a draw of the others. Unless noted, calls come from the whole dose curve; as a rule, active = well fitted curve in the direction sought with a large enough effect; inconclusive = small, poorly fitted or top-dose-only effect, or another doubt; inactive = no such curve, though single readings can be large; an effect the other way counts as inactive or inconclusive.

SMILES | ELG1 repair inh | DT40 TDP1 no CPT | RORgamma inh | Gal4-VP16 FLuc | IL-1B inflam inh | TDP1 cell CPT
Cc1cccc(NCCC(=O)c2ccc(Br)cc2)c1 | ? | 23.1µM | – | – | – | 23.1µM
Cc1ccc(C2Nc3ccccc3C(=O)N2Cc2ccco2)cc1 (stereo not drawn) | – | ? | – | – | – | 18µM
O=C(Nc1ccc(Br)cc1)C1CCN(C(=O)c2ccc(F)cc2)CC1 | – | ? | – | – | -73.2 | ?
O=C(NC(=S)NCC1CCCO1)c1ccc([N+](=O)[O-])cc1 (stereo not drawn) | – | – | 12.6µM | – | – | –
O=C(COc1ccccc1)N1CCc2ccccc21 | ? | ? | – | – | – | –
Cc1ccc(C(=O)Nc2ccc3c(c2)N(C)C(=O)c2ccccc2S3)cc1F | · | 0.82µM | · | · | · | 1µM
CSc1cccc(N2C(=O)N(Cc3ccc([N+](=O)[O-])cc3)c3ccccc3S2(=O)=O)c1 | · | – | · | · | · | –
CCOc1ccc(NC(=O)c2ccc3c(c2)S(=O)(=O)N=C2CCCCCN23)cc1 | · | – | · | · | – | –
Cc1cccc(NC(=O)Cn2c(=O)ccc3cc(S(=O)(=O)N4CCCC4)ccc32)c1C | · | 16µM | · | · | · | ?
O=C(N/N=C\c1c[nH]c2ccccc12)c1ccc(O)cc1 | – | – | 6.3µM | – | – | –
COc1cccc(N(CC(=O)NC2CCCCC2)C(=O)CCC(=O)Nc2nc(C)cs2)c1 | – | ? | – | – | – | –
C/C(CC(=O)Nc1ccc2c(c1)OCCO2)=N\NC(=O)c1ccccc1Cl | ? | – | – | – | – | –
CCOC(=O)Nc1cc(=O)c2ccccc2o1 | ? | 13µM | – | – | – | 8.2µM
CCn1c(=O)cc(OCC(=O)N(C)c2ccccc2F)c2ccccc21 | ? | – | – | – | – | –
Cc1cc2nc(-c3ccc(SCC(=O)Nc4ccc(S(=O)(=O)N5CCCC5)cc4)nc3)[nH]c2cc1C | ? | 13µM | ? | ? | – | –
Cc1c(NC(=O)Nc2ccc([N+](=O)[O-])cc2)c(=O)n(-c2ccccc2)n1C | – | 21µM | – | – | – | ?
C[n+]1ccccc1N1CCN(c2ccccc2Cl)CC1 | ? | ? | – | – | – | 23.1µM
COc1ccc(OCC2c3cc(OC)c(OC)cc3CCN2C(=O)c2ccc(F)cc2)cc1 (stereo not drawn) | · | ? | · | · | · | –
COc1ccccc1NC(=S)NNC(=S)Nc1ccc(OC(F)F)cc1 | – | 21µM | – | – | -86 | ?
COc1cc(CNCCCN2CCOCC2)ccc1OCC(=O)Nc1cccc(C(F)(F)F)c1 | – | ? | – | – | ? | ?
Cc1n[nH]c(C)c1S(=O)(=O)N(CC(=O)NCc1ccccc1Cl)c1ccc(C(C)C)cc1 | · | 16.4µM | · | · | · | ?
COc1ccc(C(=O)NCCCC2CCCC2)cc1OC1CCN(C(C)C)CC1 | · | 16µM | · | · | – | 16µM
CCCNC(=O)CCc1nnc2ccc(N3CCN(c4cccc(OC)c4)CC3)nn12 | · | ? | · | · | · | –
CCCCn1c(SCC(=O)Nc2oc(C)c3c(C)n[nH]c(=O)c23)nc2cc(S(N)(=O)=O)ccc21 | – | – | · | · | – | –
FC(F)(F)c1ccc(CN2CCCCCC2)cc1 | – | – | – | – | – | –
SMILES | ELG1 repair inh | DT40 TDP1 no CPT | RORgamma inh | Gal4-VP16 FLuc | IL-1B inflam inh | TDP1 cell CPT
CN(C)CCOC1c2ccccc2CCc2ccc3ccccc3c21 (stereo not drawn) | · | 20.6µM | · | · | -85.7 | ?
O=C(NCc1ccccc1)c1csc2c1CCCCC2 | – | – | – | – | – | –
COc1ncc2nc(-c3cccc(C#N)c3)c(=O)n(CCC#N)c2n1 | · | – | – | – | · | –
Cc1ccc2c(c1)-c1nc(-c3ccccc3)cc(-c3ccccc3)c1CO2 | · | ? | · | · | · | –
COc1ccc(/C=C/c2ccc3cccc(O)c3n2)cc1Br | ? | 5.17µM | 2µM | 3.16µM | – | 5.8µM
CC1(c2ccccc2Cl)NC(=O)N(CC(=O)Nc2ccc(N3CCCCC3)cc2)C1=O (stereo not drawn) | – | 21µM | · | · | – | ?
COc1cc(/C=N/NC2=NS(=O)(=O)c3ccccc32)cc(OC)c1OC | – | – | – | – | – | –
Cc1c(CN2CCOc3ccc(C(C)(O)COc4ccccc4)cc3C2)cnn1C (stereo not drawn) | · | – | · | · | · | –[9.04 µM]
Cc1ccc(OCCn2nnc3sc4c(c3c2=O)CCC(C)C4)cc1 (stereo not drawn) | · | – | · | · | · | –
O=C(CN1C(=O)NC2(CCCCCCC2)C1=O)NCc1ccc(Cl)cc1 | – | – | · | · | ? | –
CC(CCc1ccccc1)NCC#N (stereo not drawn) | – | – | – | – | – | –
COc1ccc(CCc2ccnc3ccccc23)cc1 | · | 20.6µM | · | · | -62.2 | ?
N#CCCN(Cc1ccccc1)C(C(=O)NC1CCCCC1)c1cc2ccccc2o1 (stereo not drawn) | · | 18µM | · | · | – | 21µM
COc1cccc(NC(=O)CCS(=O)(=O)c2ccc3c(c2)oc(=O)n3C)c1 | – | – | – | – | – | –
COc1ccc(CN2C(=O)C(C)Oc3ccccc32)cc1 (stereo not drawn) | – | ? | – | – | – | –
Cc1ccc(-n2nnnc2C(Cl)c2nnnn2-c2ccc(C)cc2)cc1 | – | 8.2µM | 11.2µM | 8.91µM | -59.1 | 14.6µM
O=C(c1ccccc1C(=O)N1CCN(c2ccc(F)cc2)CC1)N1CCN(c2ccc(F)cc2)CC1 | ? | 9.2µM | – | – | – | ?
CSc1ccc(-c2ccc(C(=O)NCC3CCCO3)c(N3CCC(O)CC3)n2)cc1 (stereo not drawn) | · | – | · | · | · | –[9.04 µM]
COc1ccccc1N(C)S(=O)(=O)c1ccc(C(=O)Nc2ncc(C)s2)cc1 | ? | ? | · | · | – | ?
O=C(Nc1c(C(=O)N2CCN(c3ccccc3F)CC2)oc2ccccc12)c1ccccc1F | · | 14.6µM | · | · | · | 13µM
CCc1ccc(/C=N/NC(=O)c2c[nH]c3ccccc23)s1 | ? | – | 11µM | – | ? | 21µM
COC(=O)c1[nH]c2cc(OC)ccc2c1NC(=O)CCN1CCN(c2cccc(C)c2C)CC1 | ? | 21µM | – | – | – | ?
O=C(NCC(c1cccnc1)N1CCN(c2ccccc2)CC1)OCc1ccccc1 (stereo not drawn) | ? | ? | – | – | – | ?
CN(CC(=O)Nc1ccc(F)cc1)C(=O)COC(=O)Cc1c(F)cccc1Cl | – | 6.5µM | · | · | – | –
O=C1CC[C@@H](CN(Cc2cccnc2)C2CCN(c3ccc(NC(=O)c4cnccn4)cc3)CC2)N1 | · | – | · | · | · | –

Source: PubChem
